Data published in PMC7826789 (International Journal of Molecular Sciences, 2021).

How the values were obtained:
Conditions in all cases: Compound Concentration (nM):1000
[1] = tested on: T1, JNK1
T1 construct: gene MAPK8

[2] = tested on: T2, JNK2
T2 construct: gene MAPK9

[3] = tested on: T3, JNK3
T3 construct: gene MAPK10

[4] = tested on: KIT(A829P)
[5] = tested on: KIT(D816H)
[6] = tested on: KIT(D816V)
[7] = tested on: KIT(L576P)
[8] = tested on: KIT(V559D)
[9] = tested on: KIT(V559D,T670I)
[10] = tested on: KIT(V559D,V654A)
[11] = tested on: KIT-autoinhibited
[12] = tested on: KIT
[13] = tested on: LATS1
[14] = tested on: LATS2
[15] = tested on: LCK
[16] = tested on: LIMK1
[17] = tested on: LIMK2
[18] = tested on: T4, LKB1
T4 construct: gene STK11

[19] = tested on: T5, LOK
T5 construct: gene STK10

[20] = tested on: LRRK2(G2019S)
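Further: KINOMEscan scanMAX binding as percent activity remaining versus control; lower means stronger binding.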

Structure (SMILES)	Percent Control [1]	Percent Control [2]	Percent Control [3]	Percent Control [4]	Percent Control [5]	Percent Control [6]	Percent Control [7]	Percent Control [8]	Percent Control [9]	Percent Control [10]	Percent Control [11]	Percent Control [12]	Percent Control [13]	Percent Control [14]	Percent Control [15]	Percent Control [16]	Percent Control [17]	Percent Control [18]	Percent Control [19]	Percent Control [20]
COc1cc(N2CCN(C(C)C)CC2)ccc1Nc1nc(Nc2ccc(F)cc2C(=O)NC[C@@H](O)CO)c2cc[nH]c2n1 [GSK1392956A]	0%	0.1%	0.1%	88%	57%	100%	100%	100%	96%	98%	100%	100%	100%	95%	100%	92%	75%	81%	100%	5.4%
CN1CCN(C(=O)c2ccc(NC(=O)Nc3ccc(N(C)c4ccnc(Nc5ccc(CS(C)(=O)=O)cc5)n4)cc3)cc2)CC1.Cl [GW830263A]	5.5%	19%	8.6%	0%	27%	23%	0%	0%	0.1%	9.1%	35%	0%	68%	59%	85%	61%	43%	76%	0.4%	71%
Cl.O=C(Nc1ccc(Oc2ccc3[nH]c(NC(=O)c4ccco4)nc3c2)cc1)Nc1cc(C(F)(F)F)ccc1F [GW683134A]	85%	86%	100%	15%	96%	48%	0%	0%	2.3%	10%	83%	0.4%	100%	97%	6.3%	76%	84%	87%	0.1%	66%
COc1cccc(-c2c[nH]c3c(N/N=C/c4ccncc4)ncnc23)c1 [GW814408X]	99%	97%	90%	27%	12%	9.8%	2.1%	1.7%	12%	33%	38%	5%	100%	89%	7.5%	100%	84%	88%	100%	89%
CCS(=O)(=O)c1ccc(OC)c(Nc2ncc(-c3cccc(OC)c3)o2)c1 [GW580509X]	76%	89%	95%	83%	52%	42%	0%	2.3%	66%	79%	20%	9.1%	100%	100%	46%	100%	100%	100%	100%	100%
O=C1Nc2ccc(C(=O)c3ccco3)cc2C1=Cc1cc(Cl)c(O)c(Cl)c1 [GW406108X]	64%	70%	64%	83%	69%	81%	38%	52%	78%	100%	82%	62%	100%	92%	89%	100%	100%	100%	94%	6.9%
CC1=C(C(=O)Nc2ccc3[nH]ncc3c2)C(c2ccc(Cl)c(Cl)c2)CC(=O)N1 (stereo not shown) [GSK299115A]	84%	73%	77%	79%	78%	94%	100%	100%	94%	100%	100%	100%	60%	1.5%	80%	94%	63%	100%	71%	100%
CCc1ccc(Oc2nccc(-c3c(-c4ccc(F)cc4)ncn3C3CCNCC3)n2)cc1 [SB-242719]	65%	15%	17%	94%	73%	100%	85%	95%	94%	74%	100%	83%	100%	70%	74%	75%	100%	84%	97%	83%
Cc1cc(O)cc(C)c1/C=C/c1cncc(C(N)=O)c1 [GW435821X]	84%	100%	100%	92%	65%	90%	4.4%	1%	100%	95%	77%	2.1%	100%	96%	25%	100%	100%	100%	100%	74%
CN(C)CCNC(=O)Nc1ccc(N(C)c2ccnc(Nc3ccc(CS(C)(=O)=O)cc3)n2)cc1.Cl [GW830900A]	43%	65%	55%	31%	45%	52%	0%	0%	14%	72%	59%	0.1%	92%	88%	93%	85%	100%	83%	14%	76%
COc1ccccc1-c1cc(/C=C2\C(=O)Nc3ncc(Br)cc32)cc(Br)c1O [GW442130X]	52%	43%	30%	100%	100%	100%	76%	65%	100%	62%	100%	70%	100%	100%	100%	100%	100%	73%	100%	93%
COc1ccc2[nH]c3c4[nH]c5ccc(OC)cc5c4c4c(c3c2c1)C(=O)NC4=O [GW296115X]	82%	55%	31%	15%	6.6%	1.7%	8.2%	9%	49%	66%	72%	24%	100%	43%	85%	91%	81%	99%	88%	2.6%
Cl.O=C(Nc1ccc(Oc2ccc3[nH]c(NC(=O)c4ccccc4)nc3c2)cc1)Nc1cc(C(F)(F)F)ccc1F [GW709042A]	85%	99%	100%	20%	84%	79%	2.9%	0.8%	4.9%	20%	86%	1.4%	98%	85%	50%	95%	93%	100%	1%	68%
COc1cc2ncn(-c3cc(O[C@H](C)c4ccccc4Cl)c(C(N)=O)s3)c2cc1OC [GSK237701A]	88%	79%	81%	11%	14%	14%	34%	33%	12%	81%	100%	49%	99%	86%	52%	100%	54%	75%	0.3%	69%
C[C@@H](Oc1cc(-n2cnc3ccc(OC4CCN(C)CC4)cc32)sc1C(N)=O)c1ccccc1Cl [GSK579289A]	82%	98%	96%	49%	1.7%	48%	31%	30%	41%	95%	81%	32%	100%	65%	82%	100%	100%	100%	3.3%	75%
CC(C)COC(=O)c1ccc2c(c1)/C(=C/Nc1ccc(S(N)(=O)=O)cc1)C(=O)N2 [GW416981X]	44%	65%	71%	53%	20%	22%	57%	100%	100%	100%	85%	100%	100%	91%	100%	100%	100%	100%	100%	36%
O=C(Nc1n[nH]c2nc(-c3ccc(O)cc3)c(Br)cc12)C1CC1 [SB-725317]	35%	85%	80%	100%	100%	94%	56%	71%	100%	96%	86%	84%	100%	94%	83%	100%	100%	100%	95%	96%
NS(=O)(=O)c1ccc(N/N=C2\C(=O)Nc3ccc(Cl)cc32)cc1 [GW280670X]	84%	100%	100%	100%	100%	100%	67%	81%	100%	58%	42%	90%	100%	98%	96%	100%	100%	100%	100%	70%
COc1ccc2cc(-c3c(-c4ccncc4)nc(-c4ccc(S(C)(=O)=O)cc4C)n3C)ccc2c1 [SB-633825]	73%	24%	20%	52%	46%	74%	77%	65%	88%	89%	91%	74%	67%	70%	54%	74%	29%	100%	1.3%	90%
COc1ccc(COc2ccc(Cc3cnc(N)nc3N)cc2OC)cc1 [GW632580X]	85%	93%	94%	100%	68%	96%	93%	96%	100%	100%	91%	95%	100%	100%	87%	79%	91%	100%	88%	95%
